These results are taken from PubChem BioAssay.

Assay [1] concerns the target Cell division control protein 42 homolog (Homo sapiens) (UniProt P60953). As to the kind of experiment: activated mutant Cdc42 GTP-binding inhibitors, dose response, biochemical, multiplex bead flow cytometry, Bodipy-FL-GTP (AID 1333;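 active means fitted half-maximal concentration within the tested dose range, moderate curve steepness, a statistically real signal drop, and little compound fluorescence or tag-binding interference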).
The target is the same in assay [2]. In words: wildtype Cdc42 GTP-binding inhibitors, dose response, biochemical, multiplex bead flow cytometry, Bodipy-FL-GTP (AID 1334;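 active means fitted half-maximal concentration within the tested range, moderate curve steepness, significant signal drop, and little compound fluorescence or bead-linkage interference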). Conditions: bead-based flow cytometry, Bodipy-FL-GTP binding to GST-Cdc42; at 100 µM (top of the series) unless noted.
Assay [3] addresses GTPase HRas (Homo sapiens) (UniProt P01112). In words: inhibitors of GTP binding to wildtype Ras, dose response, biochemical, multiplex bead flow cytometry (AID 1335). Conditions: bead-based flow cytometry, Bodipy-GTP binding to GST-Ras; at 100 µM (top of the series) unless noted.
Assay [4] concerns Ras-related protein Rab-7a (dog), GTP binding. As to the kind of experiment: Rab7 GTP binding inhibitors, potency, dose response, biochemical, wildtype, multiplex bead flow cytometry (AID 1336; call rule not given here).
Assay [5] deals with Ras-related C3 botulinum toxin substrate 1 (Homo sapiens) (UniProt P63000). As to the kind of experiment: wildtype Rac1 GTP binding inhibitors, dose response, biochemical, multiplex bead flow cytometry (AID 1340;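 active means dose curve with midpoint inside tested range, moderate steepness, plateau gap beyond fit error, low compound glow and bead-link interference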). Conditions: GST-Rac1 beads, Bodipy-FL-GTP binding; at 100 µM (top of the series) unless noted.
In assay [6] the target is GTPase HRas (Homo sapiens) (UniProt P01112). In words: activated Ras mutant GTP binding inhibitors, dose response, biochemical, multiplex bead flow cytometry (AID 1341;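 active means dose-response curve with midpoint inside the tested range, moderate steepness, significant amplitude and little compound fluorescence or bead-attachment interference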;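 further: GST-tagged constitutively activated Ras mutant immobilized on beads and multiplexed with other GTPases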).

Each structure is given as a SMILES string. For part of these data: Potency and affinity values are given separately. Activity calls are given as the source filed them.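 How the source made its calls, unless noted: active means fitted half-maximal concentration within 10 nM to 100 µM, steepness 0.5 to 2, significant signal drop, low assay interference; inactive means the rest.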

Sequence of GTPase HRas (Homo sapiens) (P01112 whole entry, looked up): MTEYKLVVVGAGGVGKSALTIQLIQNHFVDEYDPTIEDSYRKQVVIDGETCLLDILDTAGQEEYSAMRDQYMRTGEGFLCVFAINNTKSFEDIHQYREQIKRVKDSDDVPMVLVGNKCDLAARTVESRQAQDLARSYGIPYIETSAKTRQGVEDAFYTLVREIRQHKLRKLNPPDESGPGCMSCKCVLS
Sequence of Cell division control protein 42 homolog (Homo sapiens) (P60953 whole entry, looked up): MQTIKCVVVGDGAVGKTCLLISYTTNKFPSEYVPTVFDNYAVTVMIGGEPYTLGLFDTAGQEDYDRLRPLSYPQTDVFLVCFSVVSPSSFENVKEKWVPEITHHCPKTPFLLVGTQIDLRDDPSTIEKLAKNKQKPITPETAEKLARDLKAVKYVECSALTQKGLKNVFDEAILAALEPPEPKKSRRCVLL

Regarding `CCN(CC)c1ccc(/C=c2\sc3nnc(-c4ccccc4Cl)n3c2=O)cc1`, the compound was classed as inactive in assay [1], in assay [4] and in assay [6]. For the same compound, in assay [2], the fluorescence, percent of control (lower = inhibition) amounted to 117%. Moreover, the GTP binding, percent of control in assay [3] is 128%. The compound also registered a GTP binding signal, raw median fluorescence (lower = inhibition) (MCF (arbitrary fluorescence units)) in assay [5] of 225.

Consider `COc1ccc(OC)c(CCNCc2ccc(C(=O)O)s2)c1`, for which the compound was called inactive in assay [1], in assay [4] and in assay [6]. In addition, the fluorescence, percent of control (lower = inhibition) in assay [2] stood at 58.4%. This compound also registered a GTP binding, percent of control in assay [3] of 82.2%. For the same compound, in assay [5], the GTP binding signal, raw median fluorescence (lower = inhibition) (MCF (arbitrary fluorescence units)) came to 35.9.

For `COc1ccc(C(=O)N[C@H](C(=O)OCc2cc(=O)oc3cc(C)ccc23)C(C)C)cc1`, the outcome in assay [1], in assay [4] and in assay [6] was inactive. Moreover, the fluorescence, percent of control (lower = inhibition) in assay [2] worked out at 50.4%. In assay [3], this compound came in with a GTP binding, percent of control of 63.8%. Moreover, the GTP binding signal, raw median fluorescence (lower = inhibition) (MCF (arbitrary fluorescence units)) in assay [5] was 202.

`COc1cc(N2CCCC2)c(OC)cc1/C=C(/C#N)c1ccc(Br)cc1`: the result in assay [1], in assay [4] and in assay [6] was inactive. In addition, the fluorescence, percent of control (lower = inhibition) in assay [2] is 104%. Besides, the GTP binding, percent of control in assay [3] was found to be 117%. In assay [5], this compound registered a GTP binding signal, raw median fluorescence (lower = inhibition) (MCF (arbitrary fluorescence units)) of 258.

Take `O=C(O)c1cccnc1SCc1ccccc1Cl`: the call in assay [1], in assay [4] and in assay [6] was inactive. Besides, in assay [2], the fluorescence, percent of control (lower = inhibition) was found to be 103%. In assay [3], this compound came in with a GTP binding, percent of control of 119%. The compound further returned a GTP binding signal, raw median fluorescence (lower = inhibition) (MCF (arbitrary fluorescence units)) in assay [5] of 88.1.

`CCCCCCOc1ccc(C#CC(=O)c2ccc([N+](=O)[O-])cc2)cc1`: the compound was classed as inactive in assay [1], in assay [4] and in assay [6]. Besides, in assay [2], the fluorescence, percent of control (lower = inhibition) stood at 54.3%. For the same compound, the GTP binding, percent of control in assay [3] amounted to 199%. For the same compound, in assay [5], the GTP binding signal, raw median fluorescence (lower = inhibition) (MCF (arbitrary fluorescence units)) turned out to be 56.6.

`COc1cc(/C=N/NC(=O)CSc2n[nH]c(=O)[nH]c2=O)cc(OC)c1O`: the result in assay [1], in assay [4] and in assay [6] was inactive. In addition, the fluorescence, percent of control (lower = inhibition) in assay [2] was determined as 36%. Also, in assay [3], the GTP binding, percent of control is 78.9%. The compound further displayed a GTP binding signal, raw median fluorescence (lower = inhibition) (MCF (arbitrary fluorescence units)) in assay [5] of 178.

Consider `COc1ccc(-c2c(C)[nH]n3c(=O)c(Cc4ccccc4)c(C)nc23)cc1`, for which the compound was called inactive in assay [1], in assay [4] and in assay [6]. Also, in assay [2], the fluorescence, percent of control (lower = inhibition) came out at 33.9%. The GTP binding, percent of control in assay [3] was 79%. This compound came in with a GTP binding signal, raw median fluorescence (lower = inhibition) (MCF (arbitrary fluorescence units)) in assay [5] of 217.

For `Cc1ccc(-n2c3nc(=O)[nH]c(=O)c-3cc3cc([N+](=O)[O-])ccc32)cc1`, the result in assay [1], in assay [4] and in assay [6] was inactive. The fluorescence, percent of control (lower = inhibition) in assay [2] is 34.4%. Also, the GTP binding, percent of control in assay [3] is 71%. In addition, in assay [5], the GTP binding signal, raw median fluorescence (lower = inhibition) (MCF (arbitrary fluorescence units)) was determined as 103.

Take `CC(C)(C)C(=O)c1sc2nc(-c3cccs3)cc(C(F)(F)F)c2c1N`: the result in assay [1], in assay [4] and in assay [6] was inactive. Moreover, the fluorescence, percent of control (lower = inhibition) in assay [2] is 86.4%. In assay [3], this compound yielded a GTP binding, percent of control of 182%. The compound also registered a GTP binding signal, raw median fluorescence (lower = inhibition) (MCF (arbitrary fluorescence units)) in assay [5] of 194.

Turning to `COc1cc(-c2cc(=O)c3c(O)cc(O)cc3o2)ccc1O`, the compound was classed as inactive in assay [1], in assay [4] and in assay [6]. For the same compound, the fluorescence, percent of control (lower = inhibition) in assay [2] came to 36%. The compound also registered a GTP binding, percent of control in assay [3] of 84.7%. The compound further gave a GTP binding signal, raw median fluorescence (lower = inhibition) (MCF (arbitrary fluorescence units)) in assay [5] of 189.

Consider `O=C(O)c1ccc(COc2cccc3ccccc23)o1`, for which the outcome in assay [1], in assay [4] and in assay [6] was inactive. The fluorescence, percent of control (lower = inhibition) in assay [2] was determined as 58.3%. Besides, in assay [3], the GTP binding, percent of control was 89.1%. The compound further registered a GTP binding signal, raw median fluorescence (lower = inhibition) (MCF (arbitrary fluorescence units)) in assay [5] of 31.9.

On to `COc1ccccc1OCCn1cc(C(=O)O)c2ccc(Cl)cc21`, for which the call in assay [1], in assay [4] and in assay [6] was inactive. In assay [2], the fluorescence, percent of control (lower = inhibition) amounted to 57%. Also, the GTP binding, percent of control in assay [3] was 201%. The GTP binding signal, raw median fluorescence (lower = inhibition) (MCF (arbitrary fluorescence units)) in assay [5] came to 61.4.

Take `COc1ccc(/C=N/NC(=O)Nc2cccc3nsnc23)cc1OC`: the outcome in assay [1], in assay [4] and in assay [6] was inactive. For the same compound, the fluorescence, percent of control (lower = inhibition) in assay [2] is 45.1%. Also, the GTP binding, percent of control in assay [3] worked out at 46.7%. Besides, the GTP binding signal, raw median fluorescence (lower = inhibition) (MCF (arbitrary fluorescence units)) in assay [5] was 132.

As to `COc1ccc(C(=O)O)c(OCc2ccccc2C)c1`, the compound was called inactive in assay [1], in assay [4] and in assay [6]. Besides, in assay [2], the fluorescence, percent of control (lower = inhibition) was 62.5%. In assay [3], this compound had a GTP binding, percent of control of 208%. For the same compound, in assay [5], the GTP binding signal, raw median fluorescence (lower = inhibition) (MCF (arbitrary fluorescence units)) is 57.3.
